Results from PubChem BioAssay (NCI).
This is part of a sample that, as a whole, favours compounds with a hit. Of some 79,000 tested, about 15% had one in any assay. Activity calls are given as the source filed them. Cut-off read from the data, not from the text of the source: active = growth inhibition above about 70%; inactive = the rest.

Key:
[1] = NCI Yeast Anticancer Drug Screen. Data for the rad52 strain (AID 147);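 note: 0% = growth of vehicle-treated control cultures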; conditions: S. cerevisiae rad52 mutant growth inhibition, stronger effect = higher value
Procedure, shortened: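 Read-out: growth inhibition versus vehicle-treated controls. Cells were a DNA repair-deficient yeast strain treated with compounds.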

[2] = NCI Yeast Anticancer Drug Screen. Data for the wt1 strain (AID 149);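 note: 0% = growth of vehicle-treated wt1 cultures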; conditions: S. cerevisiae wt1 strain (SPY 50644) growth inhibition, stronger effect = higher value
Procedure, shortened: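 wt1 strain grown with compound or vehicle; inhibition taken from the growth difference.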

[3] = NCI Yeast Anticancer Drug Screen. Data for the rad50EPP+ strain (AID 151);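 note: 0% = growth of vehicle-treated control cultures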; conditions: S. cerevisiae rad50 mutant strain, stronger effect = higher value
Procedure, shortened: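 Growth inhibition read against vehicle controls in rad50EPP+ yeast, a strain altered in DNA damage repair, after compound exposure.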

[4] = NCI Yeast Anticancer Drug Screen. Data for the mgt1 strain (AID 153); conditions: S. cerevisiae mgt1 mutant growth inhibition, stronger effect = higher value
Procedure, shortened: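 mgt1 yeast grown with test compound; read-out is growth inhibition versus vehicle-treated cultures.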

[5] = NCI Yeast Anticancer Drug Screen. Data for the rad50 strain (AID 155);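 note: 0% = growth of vehicle-only cultures of the same strain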; conditions: S. cerevisiae rad50 strain growth inhibition, stronger effect = higher value
Procedure, shortened: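 DNA repair mutant yeast, compound exposure, growth read-out; inhibition is taken relative to vehicle.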

[6] = NCI Yeast Anticancer Drug Screen. Data for the mec2-1 strain (AID 157); conditions: S. cerevisiae mec2-1 strain, stronger effect = higher value
Procedure, shortened: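 Yeast mec2-1 mutant treated with compound. Readout: growth inhibition vs vehicle controls.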

[7] = NCI Yeast Anticancer Drug Screen. Data for the rad14 strain (AID 159);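 note: 0% = growth of vehicle-treated control cultures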; conditions: S. cerevisiae rad14 strain growth inhibition, stronger effect = higher value
Procedure, shortened: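 DNA repair-defective yeast, compound-exposed; % growth inhibition derived by comparison with vehicle-treated controls.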

[8] = NCI Yeast Anticancer Drug Screen. Data for the sgs1 mgt1 strain (AID 161);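 note: 0% = growth of cultures given vehicle only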; conditions: S. cerevisiae sgs1 mgt1 strain, stronger effect = higher value
Procedure, shortened: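 Inhibition of yeast growth, normalised to vehicle-treated controls, is reported for a strain bearing genetic alterations in DNA damage repair.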

[9] = NCI Yeast Anticancer Drug Screen. Data for the CLN2oe strain (AID 163);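 note: 0% = growth of vehicle-only control cultures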; conditions: S. cerevisiae CLN2oe strain, stronger effect = higher value
Procedure, shortened: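 Read-out: yeast growth inhibition, expressed relative to vehicle-only controls. The strain bears an engineered cell-cycle alteration.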

[10] = NCI Yeast Anticancer Drug Screen. Data for the cln2 rad14 strain (AID 165);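 note: 0% = growth equal to vehicle treated cultures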; conditions: S. cerevisiae cln2 rad14 strain, stronger effect = higher value
Procedure, shortened: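 cln2 rad14 yeast strain; compound exposure; growth inhibition read vs vehicle controls.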

[11] = NCI Yeast Anticancer Drug Screen. Data for the bub3 strain (AID 167); conditions: S. cerevisiae bub3 mutant strain, stronger effect = higher value
Procedure, shortened: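 In this screen, a yeast mutant lacking normal mitotic checkpoint function is challenged with compound. Relative growth versus vehicle gives the inhibition value.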

[12] = NCI Yeast Anticancer Drug Screen. Data for the wt2 strain (AID 169);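 note: 0% = growth of vehicle-treated yeast cultures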; conditions: S. cerevisiae wt2 strain growth inhibition, stronger effect = higher value
Procedure, shortened: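 Read-out: growth inhibition versus vehicle-treated control cultures after compound exposure of the yeast strain.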

[13] = NCI Yeast Anticancer Drug Screen. Data for the mlh1 strain (AID 171);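 note: 0% = growth of vehicle-treated control cultures of the same strain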; conditions: S. cerevisiae mlh1 strain growth inhibition, stronger effect = higher value
Procedure, shortened: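 Read-out: growth inhibition versus vehicle controls. Strain: engineered yeast with a defined DNA repair or cell cycle defect, compound-treated.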

[14] = NCI Yeast Anticancer Drug Screen. Data for the mlh1 rad18 strain (AID 175); conditions: S. cerevisiae mlh1 rad18 strain growth inhibition, stronger effect = higher value
Procedure, shortened: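 Yeast w/ defined DNA-repair lesions; compound exposure; growth vs vehicle controls → % inhibition.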

[15] = NCI Yeast Anticancer Drug Screen. Data for the rad18 strain (AID 177); conditions: S. cerevisiae rad18 mutant growth inhibition, stronger effect = higher value
Procedure, shortened: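 Readout: growth inhibition vs vehicle controls. Cells: genetically altered yeast strain, DNA repair defect.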

[16] = NCI Yeast Anticancer Drug Screen. Data for the sgs1 strain (AID 173);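 note: 0% = growth of vehicle-only control cultures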; conditions: S. cerevisiae sgs1 mutant, stronger effect = higher value
Procedure, shortened: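 Read-out: yeast growth inhibition relative to vehicle controls, following compound exposure of a strain with a defined DNA repair/cell cycle alteration.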

[17] = at 5.0 µM (retest, dose inferred, filed as 0.5)
[18] = at 50.0 µM (retest, dose inferred, filed as 5.0)

Measured: growth inhibition

O=C(O)CNC(c1ccccc1)(c1ccccc1)c1ccccc1
active: [1]; at 33.0 µM 92% | [1]; at 100.0 µM 98% | [2]; at 33.0 µM 83% | [2]; at 100.0 µM 97% | [4]; at 33.0 µM 87% | [4]; at 100.0 µM 96% | [5]; at 33.0 µM 87% | [5]; [18] 97% | [5]; at 50.0 µM 86.3% | [5]; at 100.0 µM 96% | [6]; at 33.0 µM 91% | [6]; [18] 91% | [6]; at 50.0 µM 90% | [6]; at 100.0 µM 99% | [7]; at 33.0 µM 90% | [7]; at 100.0 µM 98% | [8]; [18] 98% | [8]; at 50.0 µM 90.8% | [9]; at 33.0 µM 85% | [9]; at 100.0 µM 98% | [10]; [18] 99% | [10]; at 50.0 µM 86.3% | [11]; at 33.0 µM 94% | [11]; [18] 97% | [11]; at 50.0 µM 90.7% | [11]; at 100.0 µM 98% | [12]; at 33.0 µM 82% | [12]; at 100.0 µM 98% | [13]; at 33.0 µM 82% | [13]; at 100.0 µM 97% | [14]; [18] 91% | [14]; at 50.0 µM 89.9% | [15]; at 33.0 µM 89% | [15]; at 100.0 µM 97%
inactive: [1]; at 1.2 µM -9% | [1]; at 3.7 µM -2% | [1]; at 11.0 µM -2% | [2]; at 1.2 µM -15% | [2]; at 3.7 µM -9% | [2]; at 11.0 µM -25% | [3]; at 1.2 µM 11% | [3]; at 3.7 µM 4% | [3]; at 11.0 µM -6% | [3]; at 33.0 µM -3% | [3]; at 100.0 µM -5% | [4]; at 1.2 µM 19% | [4]; at 3.7 µM 13% | [4]; at 11.0 µM 16% | [5]; at 1.2 µM -10% | [5]; at 3.7 µM -2% | [5]; [17] 43% | [5]; at 11.0 µM -2% | [6]; at 1.2 µM -1% | [6]; at 3.7 µM 12% | [6]; [17] 35% | [6]; at 11.0 µM 6% | [7]; at 1.2 µM -2% | [7]; at 3.7 µM -6% | [7]; at 11.0 µM -6% | [8]; [17] 2% | [9]; at 1.2 µM -14% | [9]; at 3.7 µM -12% | [9]; at 11.0 µM -6% | [10]; [17] 18% | [11]; at 1.2 µM -5% | [11]; at 3.7 µM 13% | [11]; [17] -8% | [11]; at 11.0 µM 24% | [12]; at 1.2 µM -27% | [12]; at 3.7 µM -20% | [12]; at 11.0 µM -9% | [13]; at 1.2 µM -32% | [13]; at 3.7 µM -29% | [13]; at 11.0 µM -20% | [14]; [17] 37% | [15]; at 1.2 µM -5% | [15]; at 3.7 µM -6% | [15]; at 11.0 µM -4%

Nc1ccc2c(c1)C(=O)c1c(F)cccc1-2
inactive: [1]; at 1.2 µM -3% | [1]; at 3.7 µM 5% | [1]; at 11.0 µM 17% | [1]; at 33.0 µM 69% | [2]; at 1.2 µM -6% | [2]; at 3.7 µM -6% | [2]; at 11.0 µM -6% | [2]; at 33.0 µM -2% | [2]; at 100.0 µM 50% | [3]; at 1.2 µM 5% | [3]; at 3.7 µM 21% | [3]; at 11.0 µM 53% | [4]; at 1.2 µM -1% | [4]; at 3.7 µM -2% | [4]; at 11.0 µM 1% | [4]; at 33.0 µM 13% | [5]; at 1.2 µM -4% | [5]; at 3.7 µM 11% | [5]; [17] -129% | [5]; at 11.0 µM 30% | [6]; at 1.2 µM 3% | [6]; at 3.7 µM 2% | [6]; [17] -48% | [6]; at 11.0 µM 18% | [6]; at 33.0 µM 13% | [6]; [18] -25% | [6]; at 50.0 µM 38.6% | [6]; at 100.0 µM 67% | [7]; at 1.2 µM 2% | [7]; at 3.7 µM 7% | [7]; at 11.0 µM 16% | [7]; at 33.0 µM 27% | [8]; [17] -70% | [8]; [18] -28% | [8]; at 50.0 µM 15.5% | [10]; [17] -55% | [10]; [18] -41% | [10]; at 50.0 µM 21.9% | [11]; at 1.2 µM -11% | [11]; at 3.7 µM -4% | [11]; [17] -60% | [11]; at 11.0 µM 1% | [11]; at 33.0 µM 12% | [11]; [18] -33% | [11]; at 50.0 µM 9% | [11]; at 100.0 µM 37% | [13]; at 1.2 µM 7% | [13]; at 3.7 µM -4% | [13]; at 11.0 µM 0% | [13]; at 33.0 µM 16% | [16]; at 1.2 µM -2% | [16]; at 3.7 µM 0% | [16]; at 11.0 µM 0% | [16]; at 33.0 µM 10% | [14]; [17] -120% | [14]; [18] -30% | [15]; at 1.2 µM 1% | [15]; at 3.7 µM 8% | [15]; at 11.0 µM 31%
active: [1]; at 100.0 µM 97% | [3]; at 33.0 µM 86% | [3]; at 100.0 µM 97% | [4]; at 100.0 µM 74% | [5]; at 33.0 µM 87% | [5]; [18] 78% | [5]; at 50.0 µM 90.5% | [5]; at 100.0 µM 98% | [7]; at 100.0 µM 78% | [13]; at 100.0 µM 86% | [16]; at 100.0 µM 92% | [14]; at 50.0 µM 84.5% | [15]; at 33.0 µM 72% | [15]; at 100.0 µM 97%
